Shown are actives, neighbours in structure and some others; about 3.5% of the full set was active somewhere.
TEAD-YAP block: TEAD-YAP interaction inhibition. inhibition, % at 9.12 µM. HEK-TIYL cells, TEAD-Gal4/YAP UAS-luciferase luminescence. actives 1.4% (n = 640,000); in the data active = inhibition above about 32%;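 note: 0% = median of test compound wells and 100% = reference inhibitor wells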
GPR151 activ: activates the human receptor GPR151 | AID 1508602 | Q8TDV0 | PathHunter beta-arrestin GPR151 cells, luminescence | activation, % at 11.2 µM | actives 1% (n = 650,000); in the data active = activation above about 4.9%;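 note: 0% = median of compound wells and 100% = cells with positive control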
Target sequence (Q8TDV0 whole entry, looked up): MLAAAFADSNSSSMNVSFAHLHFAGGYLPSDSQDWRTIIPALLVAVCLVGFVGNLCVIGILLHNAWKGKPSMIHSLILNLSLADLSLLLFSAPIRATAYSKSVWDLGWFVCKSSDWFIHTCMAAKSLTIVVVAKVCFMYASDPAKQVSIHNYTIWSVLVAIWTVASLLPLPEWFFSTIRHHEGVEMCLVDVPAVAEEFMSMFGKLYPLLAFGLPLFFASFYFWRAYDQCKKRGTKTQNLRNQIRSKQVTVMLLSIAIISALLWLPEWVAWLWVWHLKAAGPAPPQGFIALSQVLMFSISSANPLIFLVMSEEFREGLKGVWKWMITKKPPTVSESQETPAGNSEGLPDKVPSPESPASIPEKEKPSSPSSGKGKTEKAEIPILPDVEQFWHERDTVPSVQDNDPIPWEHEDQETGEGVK
FBW7 act: human FBW7 E3 ligase activation, primary screen. normalized activity (activation), % at 26.1 µM. actives 0.13% (n = 650,000). Q969H0. AID 1259310. AlphaScreen FBW7–phospho-cyclin E peptide binding, activator screen; in the data active = normalized activity above about 1.9%;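 note: purified mutant Fbw7 with reduced substrate affinity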
MITF inh: human MITF inhibition, primary screen | O75030 | AlphaScreen MITF homodimerization, bead proximity signal | inhibition, % at 2.6 µM | actives 0.91% (n = 650,000) | AID 1259374; in the data active = inhibition above about 50%;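 note: 0% = vehicle wells with protein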
Numbers without * were called inactive.

Cc1cc(C(C)(C)C)ccc1OCCOCCN1CCN(C)CC1 was read as TEAD-YAP block -5.4, GPR151 activ 0.1, FBW7 act -0.1 and MITF inh 48.5.
For C=CCc1cc(C)ccc1OCC(O)Cn1c(C)nc2ccccc21 (configuration not stated) the results were TEAD-YAP block 47.3*, GPR151 activ 0.1, FBW7 act 0.0 and MITF inh 10.2.
For O=C(CN1C(=O)c2ccccc2C1=O)Nc1ccccc1C(=O)O the results were TEAD-YAP block 2.4, GPR151 activ -1.0, FBW7 act 0.5 and MITF inh 4.3.
`C=CCNC(=O)COc1ccc2ccccc2c1` gave TEAD-YAP block -51.0, GPR151 activ -0.1, FBW7 act -0.1 and MITF inh -10.1.
Screening O=c1[nH]c(=S)n(Cc2ccco2)c(O)c1/C=C1\C=Nc2ccc(Br)cc21 returned TEAD-YAP block 10.7, GPR151 activ 0.1, FBW7 act -1.0 and MITF inh 83.8*.
For O=C(Cn1cnc2ccccc2c1=O)Nc1cccc(Cl)c1Cl the results were TEAD-YAP block -1.4, GPR151 activ 0.1, FBW7 act 0.1 and MITF inh 5.6.
For O=S(=O)(c1ccc(NC(=S)N/N=C/c2ccccc2O)cc1)N1CCOCC1 the results were TEAD-YAP block 61.4*, GPR151 activ -0.2, FBW7 act -1.1 and MITF inh 67.8*.
Screening O=C(Nc1ccc2c(c1)Cc1ccccc1-2)c1cc(Br)ccc1Cl returned TEAD-YAP block 49.9*, GPR151 activ 0.8, FBW7 act -0.3 and MITF inh 13.8.
Screening Cc1cc(C(=O)COC(=O)C2=COCCO2)c(C)n1Cc1cccs1 returned TEAD-YAP block 61.6*, GPR151 activ -3.8, FBW7 act -0.1 and MITF inh -2.2.
Screening NC(=O)c1ccc(NC(=O)CSc2nnc(N)s2)cc1 returned TEAD-YAP block 6.6, GPR151 activ -1.3, FBW7 act 0.0 and MITF inh 9.4.
For COC1CCCN(C(=O)CCC2(Cc3ccc4ccccc4c3)CCC(=O)N2)C1 (configuration not stated) the results were TEAD-YAP block 5.7, GPR151 activ -0.2, FBW7 act 0.3 and MITF inh 13.8.
`COc1ccc(CCn2c(SCC(=O)N3CCN(c4ccccc4OC)CC3)nc3ccsc3c2=O)cc1OC` gave TEAD-YAP block 50.6*, GPR151 activ -1.5, FBW7 act -0.1 and MITF inh 6.9.
`CC(C)[C@H](Cn1nc(C2CC2)ccc1=O)NC(=O)C1CC1` gave TEAD-YAP block -5.7, GPR151 activ -1.0, FBW7 act 0.1 and MITF inh 20.2.
CCOc1ccc(N(C(C)C(=O)Nc2ccccc2C(=O)OC)S(C)(=O)=O)cc1 (configuration not stated) was read as TEAD-YAP block 34.7*, GPR151 activ -1.1, FBW7 act 0.0 and MITF inh -9.8.
Cc1cn2c3c(=O)n(CC(N)=O)c(=O)n(C)c3nc2n1-c1ccc(F)cc1 was read as TEAD-YAP block -3.5, GPR151 activ 2.0, FBW7 act -0.1 and MITF inh 2.6.
COc1cccc(C2CC(c3cccs3)=NN2C(=O)CSc2nnc(CNC(=O)c3ccccc3F)n2-c2ccc(F)cc2)c1OC (configuration not stated) was read as TEAD-YAP block 4.8, GPR151 activ 1.1, FBW7 act -0.1 and MITF inh -2.1.
`CC1=CC(C)(C)N(S(=O)(=O)c2ccc(Cl)cc2)c2ccccc21` gave TEAD-YAP block 55.0*, GPR151 activ 0.2, FBW7 act -0.2 and MITF inh 0.6.
For COC(=O)c1ccc(C2Nc3ccc(C(=O)O)cc3C3C=CCC32)cc1 (configuration not stated) the results were TEAD-YAP block 4.2, GPR151 activ 0.4, FBW7 act -0.9 and MITF inh 74.6*.
CCOC(=O)c1ccc(-n2sc3c(c2=S)-c2cc(C)ccc2NC3(C)C)cc1 was read as TEAD-YAP block 10.2, GPR151 activ -1.0, FBW7 act 0.3 and MITF inh 75.8*.
COc1ccc(C2=CC(=O)Nc3ccccc3S2)cc1 was read as TEAD-YAP block -45.7, GPR151 activ -1.0, FBW7 act 0.7 and MITF inh 9.7.
`c1ccc(N2CCN(Cc3ccccn3)CC2)cc1` gave TEAD-YAP block -1.9, GPR151 activ 1.2, FBW7 act 0.0 and MITF inh 29.7.
`COCC1CCCN(Cc2c(C(=O)N3CCCN(C)CC3)nc3sccn23)C1` (configuration not stated) gave TEAD-YAP block 1.4, GPR151 activ 0.4, FBW7 act 0.2 and MITF inh 7.6.
For CN1CCN(C(=O)c2ccc(-c3nc(NC4CC4)c4ncn(-c5ccsc5)c4n3)cc2)CC1 the results were TEAD-YAP block 49.3*, GPR151 activ 0.2, FBW7 act 0.1 and MITF inh 1.9.
For O=S(=O)(Cc1ccccc1)N1CCN(CC2CC3C=CC2C3)CC1 (configuration not stated) the results were TEAD-YAP block 1.2, GPR151 activ 0.5, FBW7 act 0.0 and MITF inh 37.1.
For COc1ccc(-c2nc(N)c3cc(OC)c(OC)cc3n2)cc1 the results were TEAD-YAP block -1.9, GPR151 activ -1.3, FBW7 act 0.2 and MITF inh -4.9.
For CCCn1c(=O)c2c(C(=O)OCC)cc(-c3ccccn3)nc2n(CCC)c1=O the results were TEAD-YAP block 4.1, GPR151 activ 0.6, FBW7 act -0.1 and MITF inh 2.4.
COc1ccc(CCNC(=O)c2cccc(Nc3ccc(N4CCOCC4)cc3)n2)cc1 was read as TEAD-YAP block 59.4*, GPR151 activ 4.1, FBW7 act -0.1 and MITF inh 15.7.
`COc1cc(C)c(/C=C2/NC(=O)NC2=O)cc1C(C)C` gave TEAD-YAP block 44.3*, GPR151 activ 1.9, FBW7 act 0.3 and MITF inh -4.3.
`Cc1cccc(-c2cc(C(=O)N3CCN(c4ccc([N+](=O)[O-])cc4)CC3)c3ccccc3n2)c1` gave TEAD-YAP block 2.8, GPR151 activ -0.4, FBW7 act -0.1 and MITF inh 13.4.
`Cc1nc2cc(-c3ccccc3)nn2c(C)c1CC(=O)O` gave TEAD-YAP block -26.9, GPR151 activ -6.6, FBW7 act -0.1 and MITF inh 5.0.
O=C(O)CNc1cc(N2CCCCC2)c2noc3c2c1C(=O)c1ccccc1-3 was read as TEAD-YAP block 59.2*, GPR151 activ -0.3, FBW7 act -1.1 and MITF inh 48.9.
Screening CC(C)c1ccc2oc(-c3ccc(N)cc3)nc2c1 returned TEAD-YAP block 80.3*, GPR151 activ -0.6, FBW7 act 0.2 and MITF inh 0.0.
For Cc1ccccc1C1CC(=O)Nc2ccc3ccccc3c21 (configuration not stated) the results were TEAD-YAP block 38.4*, GPR151 activ -1.8, FBW7 act 0.1 and MITF inh 1.3.
CCN1C(=O)/C(=C/c2cn(CC(=O)NCC3CCCO3)c3ccccc23)C(=O)NC1=S (configuration not stated) was read as TEAD-YAP block -5.8, GPR151 activ 1.0, FBW7 act -0.2 and MITF inh 0.1.
Screening O=C1NC(=O)N(c2ccc([N+](=O)[O-])cc2)C(=O)/C1=C/c1ccco1 returned TEAD-YAP block -2.3, GPR151 activ 0.1, FBW7 act -0.1 and MITF inh 78.2*.
`CC(=O)N1/C(=C/c2ccc(N(C)C)cc2)C(=O)c2ccccc21` gave TEAD-YAP block 46.2*, GPR151 activ -0.6, FBW7 act 0.1 and MITF inh 43.2.
